Results taken from the supplement of paper PMC6555819.

Assays:
Experiment in all cases: PBM binding z-score (relative to random genomic background probes); higher = stronger binding; sequences stand for … in GC…GCGATTGACAGCGTAGAATGAAGG
[1] = tested on: FXR:RXRa (NR concentration 270 nM, RXRa partner concentration 90 nM)
Procedure, shortened: (§1)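 Each nuclear receptor dimer, without ligand, was incubated for 1 h on custom Agilent 4×180K protein-binding microarrays. Binding was detected with antibodies against each partner (one per run), and scanned fluorescence was regression-normalized. The binding z-scores are referenced to random human genomic background probes.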

[2] = tested on: LXRa:RXRa (NR concentration 270 nM, RXRa partner concentration 90 nM)
Procedure, shortened: as §1

[3] = tested on: LXRa homodimer (NR concentration 270 nM)
Procedure, shortened: as §1

[4] = tested on: LXRb:RXRa (NR concentration 270 nM, RXRa partner concentration 90 nM)
Procedure, shortened: as §1

[5] = tested on: LXRb homodimer (NR concentration 270 nM)
Procedure, shortened: as §1

[6] = tested on: PPARa:RXRa (NR concentration 270 nM, RXRa partner concentration 90 nM)
Procedure, shortened: as §1

[7] = tested on: PPARg:RXRa (NR concentration 180 nM, RXRa partner concentration 90 nM)
Procedure, shortened: as §1

[8] = tested on: PPARg:RXRa 270nM:90nM, anti-RXR (NR concentration 270 nM, RXRa partner concentration 90 nM)
Procedure, shortened: as §1

[9] = tested on: PPARg:RXRa 30nM:10nM, anti-RXR (NR concentration 30 nM, RXRa partner concentration 10 nM)
Procedure, shortened: as §1

[10] = tested on: PPARg:RXRa 90nM:30nM, anti-RXR (NR concentration 90 nM, RXRa partner concentration 30 nM)
Procedure, shortened: as §1

Sequence | PBM binding z-score [1] | PBM binding z-score [2] | PBM binding z-score [3] | PBM binding z-score [4] | PBM binding z-score [5] | PBM binding z-score [6] | PBM binding z-score [7] | PBM binding z-score [8] | PBM binding z-score [9] | PBM binding z-score [10]
TAGCCTAGGTCATGCGAGCCAGTATAGTGTCGGC | 4.25 | 2.95 | 0.265 | 1.8 | 0.134 | 3.6 | 2.35 | 2.43 | 0.259 | 1.24
TCTGGGAGGACACGAAAGGTCAGAGCTCGACATC | 3.35 | 4.18 | 3.31 | 3.11 | 0.345 | 3.51 | 1.49 | 2.81 | 1.88 | 2.34
CCGACTGGGACAGAAAGGTTACCATACCATCCGG | 0.177 | 0.493 | -0.124 | 0.512 | -1.05 | 1.71 | 1.4 | 1.74 | 0.364 | 1.34
CAAACTACGTCACCGGAAGGTCAAAGTCCGCATG | 3.24 | 3.3 | 3.72 | 3.48 | 1.01 | 3.5 | 1.14 | 1.71 | 0.159 | 1.15
TTACCAAGGTGAGCTGAGGTCCTTGATCCAACTC | 0.6 | -0.364 | -0.744 | -0.383 | -1.22 | 0.604 | -0.286 | 0.115 | -0.357 | -0.0305
CTACTAAGGTGAACAAGGTCGTTGATTACTATTC | 1.84 | 1.76 | 0.193 | 2.02 | -0.227 | 3.07 | 1.47 | 1.99 | 0.156 | 1.06
TCTGCTAGGTCAACGATGGTCAGCTACTCTGCTA | 3.16 | 2.86 | -0.273 | 1.48 | -0.302 | 3.3 | 2.4 | 3.05 | 1.62 | 2.47
ATCTCTACGTAAAAGTTCAGTGAATCCCGAGGAT | 0.535 | 1.12 | 1.27 | 0.881 | 1.33 | 0.835 | 0.595 | 1.55 | 0.654 | 1.25
ATCTCTAGGTAAAGTTCAGTGTAAGATCGATAGA | 1.55 | 2.13 | 2.27 | 1.55 | 1.1 | 2.47 | 3.17 | 4.49 | 2.44 | 4.28
TCTGCTAGGTCAGTTGGTCAGCTATCGAGCTGCC | 0.915 | 0.538 | -0.72 | 0.193 | 0.35 | 1.26 | 0.224 | 1.72 | 1.21 | 1.45
ATATATAGGTTATCGGGTCATTCAGTTTGCGCAT | 3.94 | 3.78 | 2.66 | 3.46 | 2.07 | 5.17 | 7.65 | 6.52 | 4.09 | 6.01
TAGCCTAGATCATGCGGGCCAGTATAGTGTCGGC | -2.92 | -1.33 | -1.04 | -1.36 | -0.772 | -0.834 | 0.0405 | -0.522 | -0.938 | -0.742
TCTATTAGTTGAAGGGCCACCGACGAGTCCGTTT | 0.67 | 0.709 | 0.433 | 0.782 | 0.195 | 0.892 | 0.0935 | 2.33 | 3.78 | 3.03
GGAACGAGGGCAAAGTAGATAGCATCTGTCGACG | 0.832 | 0.557 | -0.498 | 0.289 | -0.467 | 1.98 | 2.48 | 2.96 | 0.802 | 2.23
CATACAGGGTCAGCTAGGCGAGAGTAGGGACGGC | 4.5 | 2.84 | -0.0386 | 2.08 | 0.134 | 4.19 | 2.92 | 2.91 | 0.767 | 1.75
AATACAGGGTCATCGTAGGCAAGAGTACGCACAG | 7.68 | 6.03 | 2.1 | 4.59 | 1.4 | 5.83 | 7 | 6.27 | 3.31 | 4.97
TCTCGGAGGACACGAAAGGTCCGAGCTCGACATC | 0.78 | 0.222 | -0.359 | -0.21 | -0.97 | 0.254 | 0.0516 | 0.627 | 1.98 | 1.28
GCTGACGGGTCAAAGGTTATAGCATGAATAGAAT | 7.43 | 5.45 | 0.433 | 5.53 | -0.231 | 6.99 | 9.41 | 8.11 | 7.21 | 8.55
AGTCATAGTTCATCTAGGTAACGTAAGATATGCT | 2.22 | 2.66 | 1.11 | 1.59 | 0.357 | 2.84 | 2.87 | 3.22 | 1.32 | 2.47
ATCGAAATGTCGAAGGTGAGTATACCCACCCGAA | -0.36 | -0.333 | -0.285 | -0.254 | -0.151 | 0.29 | 0.913 | 0.538 | 0.133 | 0.522
AGAATGAGGTTATTAAGATCAGGGACTTGCGGTC | 1.59 | 1.49 | 0.193 | 1.13 | 0.02 | 2.5 | 1.59 | 1.87 | 0.187 | 1.08
AGAATGAGGTTATACGTAGACCAGGGAAGAAAGT | 2.15 | 1.62 | -0.0461 | 1.41 | -0.0466 | 3.11 | 1.74 | 1.98 | 0.485 | 1.29
ACAGACAGGTGAGTGAAGGTGACTCAGCTGGACG | 0.162 | -0.00172 | -0.654 | -0.308 | -0.35 | 0.592 | 0.8 | 0.28 | -0.492 | -0.01
AATAGAGGGTCACTAGGCCAGAGTAGGTACGAAT | 4.62 | 3.5 | 0.324 | 2.81 | -0.0545 | 4.99 | 6.44 | 5.59 | 2.33 | 4.4
